Common to all, as to details: mRNA level, 48 h; actives raise or lower the signal
Read-out in experiment [1]: ABC Transporter (ABCB11), ABCB11 (gene 8647)
Description: LTEA_HepaRG_ABCB11: Life Technologies and Expression Analysis (LTEA) Assay for ABC Transporter (ABCB11) using HepaRG (AID 2283463). A digest of the protocol: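 ABCB11 transcript levels are read by Fluidigm TaqMan qRT-PCR after 48 h chemical treatment of human HepaRG cells. Concentrations span 100 uM downward in half-log steps with 0.5% DMSO; gain or loss is fitted against DMSO controls.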

Read-out in experiment [2]: ABC Transporter (ABCC2), ABCC2 (gene 1244)
The experiment in a line: LTEA_HepaRG_ABCC2: Life Technologies and Expression Analysis (LTEA) Assay for ABC Transporter (ABCC2) using HepaRG (AID 2283464). A digest of the protocol: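 qRT-PCR (TaqMan, Fluidigm array) read-out of ABCC2 mRNA, normalized to three housekeeping genes. Differentiated HepaRG cells were treated 48 h in serum-free induction medium with 8-point half-log series from 100 uM in 0.5% DMSO; curves fitted bidirectionally relative to DMSO.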

Read-out in experiment [3]: Broad substrate specificity ATP-binding cassette transporter ABCG2 (Homo sapiens) (UniProt Q9UNQ0)
Description: LTEA_HepaRG_ABCG2: Life Technologies and Expression Analysis (LTEA) Assay for ABC Transporter (ABCG2) using HepaRG (AID 2283465). A digest of the protocol: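 Read-out is ABCG2 mRNA induction or loss quantified by qRT-PCR after 48 h chemical treatment of human HepaRG cells, normalized to three housekeeping genes. Concentrations reached 100 uM top in half-log steps; fitting was bidirectional against 0.5% DMSO.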

Read-out in experiment [4]: ATP-citrate lyase (ACLY), ACLY (gene 47)
The experiment in a line: LTEA_HepaRG_ACLY: Life Technologies and Expression Analysis (LTEA) Assay for ATP-citrate lyase (ACLY) using HepaRG (AID 2283466). A digest of the protocol:
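HepaRG, 48 h exposure, 8-pt half-log dilutions (top 100 uM), 0.5% DMSO. Readout: ACLY mRNA, TaqMan qRT-PCR, housekeeping-normalized (ACTB/GAPDH/POLR2A). Bidirectional curve fit vs DMSO.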

Read-out in experiment [5]: Peroxisomal acyl-coenzyme A oxidase 1 (ACOX1) gene, ACOX1 (gene 51)
The experiment in a line: LTEA_HepaRG_ACOX1: Life Technologies and Expression Analysis (LTEA) Assay for Peroxisomal acyl-coenzyme A oxidase 1 (ACOX1) gene using HepaRG (AID 2283467). Put shortly:
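Measured by qRT-PCR against three housekeeping genes: ACOX1 transcript change in human HepaRG cells after 48 h dosing. Concentrations ran up to 100 uM in half-log steps. Curves were fitted bidirectionally relative to 0.5% DMSO.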

Read-out in experiment [6]: Alkaline Phosphatase, Placental (ALPP) gene, ALPP (gene 250)
The experiment in a line: LTEA_HepaRG_ALPP: Life Technologies and Expression Analysis (LTEA) Assay for Alkaline Phosphatase, Placental (ALPP) gene using HepaRG (AID 2283468). Put shortly:
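qRT-PCR readout of ALPP mRNA (Fluidigm TaqMan), normalized to ACTB/GAPDH/POLR2A, after 48 h chemical exposure of HepaRG cells; 8-point half-log series, top 100 uM, 0.5% DMSO vehicle. Bidirectional curve fit versus DMSO baseline.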

Read-out in experiment [7]: Bcl-2 (BAD) gene, BAD (gene 572)
The experiment in a line: LTEA_HepaRG_BAD: Life Technologies and Expression Analysis (LTEA) Assay for Bcl-2 (BAD) gene using HepaRG (AID 2283469). Put shortly: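 BAD transcript change, measured by qRT-PCR against three housekeeping genes and fitted in both directions relative to 0.5% DMSO, after 48 h chemical treatment of human HepaRG liver cells at concentrations up to 100 uM.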

Read-out in experiment [8]: Bcl-2 (BAX) gene, BAX (gene 581)
The experiment in a line: LTEA_HepaRG_BAX: Life Technologies and Expression Analysis (LTEA) Assay for Bcl-2 (BAX) gene using HepaRG (AID 2283470). Put shortly: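 Concentration-response endpoint fitted in both directions relative to 0.5% DMSO vehicle. Human HepaRG cultures receive test chemicals for 48 h at up to 100 uM; BAX mRNA is quantified by qRT-PCR against housekeeping genes.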

Read-out in experiment [9]: adenosine kinase (ADK) gene, ADK (gene 132)
Description: LTEA_HepaRG_ADK: Life Technologies and Expression Analysis (LTEA) Assay for adenosine kinase (ADK) gene using HepaRG (AID 2283471). A digest of the protocol: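 HepaRG (human liver), 48 h chemical exposure, 8-pt half-log series, top 100 uM, 0.5% DMSO vehicle. Readout: ADK mRNA by qRT-PCR vs housekeeping genes; bidirectional curve fit relative to DMSO baseline.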

Read-out in the next experiment: BCL2L11 (gene 10018)
The experiment in a line: LTEA_HepaRG_BCL2L11: Life Technologies and Expression Analysis (LTEA) Assay for Bcl-2 (BCL2L11) gene using HepaRG (AID 2283473). Put shortly: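 HepaRG, 48 h exposure, 8-pt half-log series from 100 uM in 0.5% DMSO, duplicates; qRT-PCR (Fluidigm TaqMan) for BCL2L11, housekeeping-normalized; bidirectional curve fit relative to DMSO baseline.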

Read-out in experiment [10]: Apolipoprotein A-V (APOA5) gene, APOA5 (gene 116519)
Description: LTEA_HepaRG_APOA5: Life Technologies and Expression Analysis (LTEA) Assay for Apolipoprotein A-V (APOA5) gene using HepaRG (AID 2283474). Put shortly: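 HepaRG, 48 h chemical exposure in serum-free induction medium, 8-pt half-log series (top 100 uM), 0.5% DMSO vehicle, duplicates. Readout: APOA5 mRNA by qRT-PCR, housekeeping-normalized; bidirectional fit vs DMSO baseline.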

Read-out in experiment [11]: Apoptosis regulator Bcl-2 (Homo sapiens) (UniProt P10415)
The experiment in a line: LTEA_HepaRG_BCL2: Life Technologies and Expression Analysis (LTEA) Assay for Bcl-2 gene using HepaRG (AID 2283475). A digest of the protocol: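 Expression change of BCL2 mRNA in HepaRG after 48 h dosing, quantified by TaqMan qRT-PCR against three endogenous controls. Concentration-response used eight points up to 100 uM, vehicle 0.5% DMSO.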

Read-out in experiment [12]: Bcl-2 (BID) gene, BID (gene 637)
Description: LTEA_HepaRG_BID: Life Technologies and Expression Analysis (LTEA) Assay for Bcl-2 (BID) gene using HepaRG (AID 2283476). Put shortly:
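Gain or loss of BID expression is fitted relative to 0.5% DMSO vehicle. Human HepaRG liver cells received a 48 h chemical exposure over an eight-point concentration range.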

Read-out in the next experiment: Caspase-3 (Homo sapiens) (UniProt P42574)
Description: LTEA_HepaRG_CASP3: Life Technologies and Expression Analysis (LTEA) Assay for cysteine-aspartic acid protease (CASP3) using HepaRG (AID 2283477). A digest of the protocol:
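HepaRG, 48 h exposure, 8 conc. (top 100 uM, half-log steps, duplicate), 0.5% DMSO vehicle; qRT-PCR of CASP3 transcript, housekeeping-normalised (ACTB/GAPDH/POLR2A); bidirectional curve fit vs DMSO baseline.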

Read-out in experiment [13]: Cytochrome P450 (CYP24A1), CYP24A1 (gene 1591)
Description: LTEA_HepaRG_CYP24A1: Life Technologies and Expression Analysis (LTEA) Assay for Cytochrome P450 (CYP24A1) using HepaRG (AID 2283478). Put shortly:
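qRT-PCR read-out: CYP24A1 transcript levels normalized to three housekeeping genes, bidirectional curve fits against 0.5% DMSO baseline. Human HepaRG cells treated 48 h with chemicals at eight concentrations from 100 uM in half-log steps.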

Read-out in experiment [14]: Cytochrome P450 (CYP1A2), CYP1A2 (gene 1544)
The experiment in a line: LTEA_HepaRG_CYP1A2: Life Technologies and Expression Analysis (LTEA) Assay for Cytochrome P450 (CYP1A2) using HepaRG (AID 2283479). A digest of the protocol:
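HepaRG, 48 h exposure, top 100 uM, half-log 8-pt, 0.5% DMSO vehicle, duplicates. Readout: TaqMan qRT-PCR of CYP1A2 mRNA, housekeeping-normalized (ACTB/GAPDH/POLR2A). Gain/loss fit relative to DMSO baseline.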

Read-out in experiment [15]: cysteine-aspartic acid protease (CASP8), CASP8 (gene 841)
The experiment in a line: LTEA_HepaRG_CASP8: Life Technologies and Expression Analysis (LTEA) Assay for cysteine-aspartic acid protease (CASP8) using HepaRG (AID 2283480). Put shortly:
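HepaRG, 48 h exposure, duplicate wells; 8 conc, half-log from 100 uM, 0.5% DMSO. Serum-free induction medium. CASP8 mRNA by TaqMan qRT-PCR, norm. ACTB/GAPDH/POLR2A; gain/loss fitted vs DMSO.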

Read-out in experiment [16]: Cytochrome P450 (CYP2B6), CYP2B6 (gene 1555)
The experiment in a line: LTEA_HepaRG_CYP2B6: Life Technologies and Expression Analysis (LTEA) Assay for Cytochrome P450 (CYP2B6) using HepaRG (AID 2283481). Put shortly: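 Read-out is CYP2B6 mRNA by TaqMan qRT-PCR, normalized to three housekeeping genes and fitted bidirectionally against 0.5% DMSO baseline. Human HepaRG cells received test chemicals for 48 h, top concentration 100 uM, half-log dilutions.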

Read-out in experiment [17]: Cytochrome P450 2C19 (Homo sapiens) (UniProt P33261)
The experiment in a line: LTEA_HepaRG_CYP2C19: Life Technologies and Expression Analysis (LTEA) Assay for CYP2C19 using HepaRG (AID 2283482). Put shortly: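 HepaRG, 48 h chemical exposure, 8-pt half-log series from 100 uM in 0.5% DMSO, duplicates. Readout: CYP2C19 mRNA by TaqMan qRT-PCR, housekeeping-normalized. Bidirectional fit vs DMSO baseline; phenobarbital 1mM as induction control.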

Read-out in experiment [18]: Alpha-fetoprotein (AFP) gene, AFP (gene 174)
Description: LTEA_HepaRG_AFP: Life Technologies and Expression Analysis (LTEA) Assay for Alpha-fetoprotein (AFP) gene using HepaRG (AID 2283472). Put shortly:
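After a 48 h plating period, cells are moved to serum-free induction medium and dosed in duplicate (100 uM maximum, half-log dilutions, 0.5% DMSO) for another 48 h. Total RNA goes to TaqMan qRT-PCR; AFP signal is housekeeping-normalized.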

Calls of active or inactive are those of the source. How the source made its calls: active means hit-call score of the fitted dose curve at least 0.9, where 1 is the maximum; inactive means score below 0.9.

Chain of Broad substrate specificity ATP-binding cassette transporter ABCG2 (Homo sapiens) (Q9UNQ0 whole entry, looked up): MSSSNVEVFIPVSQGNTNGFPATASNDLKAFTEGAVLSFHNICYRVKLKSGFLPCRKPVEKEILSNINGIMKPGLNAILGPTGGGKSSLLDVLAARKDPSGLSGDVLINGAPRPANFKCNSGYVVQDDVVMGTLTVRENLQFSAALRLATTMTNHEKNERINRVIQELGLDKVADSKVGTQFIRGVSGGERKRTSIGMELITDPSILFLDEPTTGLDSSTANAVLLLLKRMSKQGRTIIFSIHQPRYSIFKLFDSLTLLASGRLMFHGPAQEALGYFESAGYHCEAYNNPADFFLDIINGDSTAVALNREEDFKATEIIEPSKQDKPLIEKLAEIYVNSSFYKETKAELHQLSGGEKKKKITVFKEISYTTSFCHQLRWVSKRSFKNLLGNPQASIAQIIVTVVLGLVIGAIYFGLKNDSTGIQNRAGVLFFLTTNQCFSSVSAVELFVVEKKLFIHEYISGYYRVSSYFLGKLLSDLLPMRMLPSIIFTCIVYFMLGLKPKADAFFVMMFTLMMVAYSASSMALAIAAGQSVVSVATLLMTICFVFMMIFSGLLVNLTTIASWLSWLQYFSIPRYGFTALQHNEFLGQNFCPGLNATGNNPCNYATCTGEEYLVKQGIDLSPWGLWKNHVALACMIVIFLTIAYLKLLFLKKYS
Chain of Caspase-3 (Homo sapiens) (P42574 whole entry, looked up): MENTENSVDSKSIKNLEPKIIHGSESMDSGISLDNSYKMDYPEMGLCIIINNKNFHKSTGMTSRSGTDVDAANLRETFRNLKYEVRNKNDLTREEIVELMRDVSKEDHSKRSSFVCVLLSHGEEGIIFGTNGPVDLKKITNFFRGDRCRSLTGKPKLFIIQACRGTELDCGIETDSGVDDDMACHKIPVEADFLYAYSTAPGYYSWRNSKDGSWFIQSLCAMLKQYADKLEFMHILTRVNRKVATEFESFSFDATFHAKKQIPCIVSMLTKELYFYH
Chain of Apoptosis regulator Bcl-2 (Homo sapiens) (P10415 whole entry, looked up): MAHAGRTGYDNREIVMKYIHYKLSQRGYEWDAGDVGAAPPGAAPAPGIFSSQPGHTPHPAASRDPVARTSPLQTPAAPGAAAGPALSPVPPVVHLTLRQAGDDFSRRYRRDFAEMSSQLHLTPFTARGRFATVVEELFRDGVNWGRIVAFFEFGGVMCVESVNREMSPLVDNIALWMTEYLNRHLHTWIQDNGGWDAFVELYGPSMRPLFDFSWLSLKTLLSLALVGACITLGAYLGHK
Chain of Cytochrome P450 2C19 (Homo sapiens) (P33261 whole entry, looked up): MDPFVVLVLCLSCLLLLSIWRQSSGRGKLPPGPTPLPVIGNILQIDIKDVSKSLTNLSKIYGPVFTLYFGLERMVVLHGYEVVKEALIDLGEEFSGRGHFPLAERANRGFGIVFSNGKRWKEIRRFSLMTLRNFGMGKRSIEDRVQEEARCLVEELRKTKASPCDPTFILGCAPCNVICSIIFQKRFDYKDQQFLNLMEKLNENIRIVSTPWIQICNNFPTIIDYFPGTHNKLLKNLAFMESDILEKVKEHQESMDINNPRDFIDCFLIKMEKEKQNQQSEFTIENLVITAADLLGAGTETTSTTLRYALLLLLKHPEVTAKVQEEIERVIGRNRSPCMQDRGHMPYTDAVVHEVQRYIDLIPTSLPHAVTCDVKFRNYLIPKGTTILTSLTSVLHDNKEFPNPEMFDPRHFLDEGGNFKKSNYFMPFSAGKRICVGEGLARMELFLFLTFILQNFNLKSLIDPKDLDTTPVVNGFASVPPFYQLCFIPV

With `Nc1nc2ncc(CNc3ccc(C(=O)N[C@@H](CCC(=O)O)C(=O)O)cc3)nc2c(=O)[nH]1`, the result in [1], in [2], in experiment [3], in [4], in experiment [5] and in [6] was inactive. In addition, the compound was called inactive (in experiment [7]; in experiment [8]; in experiment [9]; with BCL2L11 (gene 10018); in experiment [10]; in [11]). Besides, the call (in experiment [12]; in the experiment with Caspase-3 (Homo sapiens); in experiment [13]; in [14]; in experiment [15]; in [16]) was inactive. Further, the result in [17] was inactive.

Regarding `CC(C)CC(C)(O)C#CC(C)(O)CC(C)C` (centres undefined), the outcome in [1], in experiment [2], in experiment [3], in experiment [4], in experiment [5] and in [6] was inactive. Besides, the compound was classed as inactive (in experiment [7]; in experiment [8]; in experiment [9]; in experiment [18]; with BCL2L11 (gene 10018); in experiment [10]). The outcome (in [11]; in experiment [12]; with Caspase-3 (Homo sapiens); in experiment [13]; in experiment [14]; in [15]) was inactive. Besides, the AC50 in experiment [16] is 21.9 µM (active); in experiment [17], 29.5 µM (active).

On to `Cc1ccc(S(=O)(=O)O)cc1C`, for which the outcome in experiment [1], in [2], in experiment [3], in experiment [4], in experiment [5] and in experiment [6] was inactive. The compound was called inactive (in experiment [7]; in [8]; in experiment [9]; in experiment [18]; in the experiment with BCL2L11 (gene 10018); in experiment [10]). The result (in experiment [11]; in experiment [12]; with Caspase-3 (Homo sapiens); in experiment [13]; in experiment [14]; in experiment [15]) was inactive. Besides, the result in experiment [16] and in [17] was inactive.

One may read the AC50 as the concentration at which the activity in the assay is half-maximal.

These data come from PubChem BioAssay (EPA / NIEHS).
